{"source": "PubChem BioAssay (NCI)", "note": "The panel holds about 83,000 compounds, 20% with a hit somewhere; the sample as a whole holds those more often.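 48-hour exposure, single concentration, 96-well plates; percent growth endpoint where 0 means no net growth. Active: below 10.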 Active and inactive are the calls of the source.", "data": [{"tested_on": "EKVX NSCLC", "test": "NCI-60 one-dose screen, 48 h (100 = growth as untreated, 0 = no growth, -100 = all killed)", "settings": "10 µM", "values": [{"compound": "COc1cc2c(c(OC)c1OC)C(=O)CC(c1cccc(C(=O)Nc3cccc(Br)c3)c1)O2", "note": "(stereo unspecified)", "growth": "85.1% (inactive)"}, {"compound": "CCCNC(=O)Oc1ccc(/C(=C(/CC)Cc2ccccc2)c2ccc(OCCN(CC)CC)cc2)cc1", "growth": "79.3% (inactive)"}, {"compound": "O=C(/C=C1\\C(=O)N(Cc2ccccc2)c2ccccc21)c1ccc(OCCN2CCCCC2)cc1", "growth": "64.2% (inactive)"}, {"compound": "Cc1ccc(C(=O)NN)cc1", "growth": "97.1% (inactive)"}, {"compound": "CC1Cc2cc(F)ccc2-n2cccc21", "note": "(stereo unspecified)", "growth": "107% (inactive)"}, {"compound": "CCCCCCCCCCN1CC2CCCCC2C1", "note": "(stereo unspecified)", "growth": "63% (inactive)"}, {"compound": "Cc1sc(NC(=O)c2ccc(C(C)(C)C)cc2)c(C(=O)O)c1C", "growth": "51.1% (inactive)"}, {"compound": "COc1cc2cc3cc4cc(OC)c(OC)cc4c(C)[n+]3cc2cc1OC", "note": "(tested in a mixture with another compound)", "growth": "60.8% (inactive)"}, {"compound": "CC(C)(C)C(=O)OCOP(=O)(OCOC(=O)C(C)(C)C)C1CC(O)N(O)C1=O", "note": "(stereo unspecified)", "growth": "66% (inactive)"}, {"compound": "COc1ccc(/C=N/c2cc(C(C)(C)C)nn2-c2ccccc2)cc1", "growth": "104% (inactive)"}, {"compound": "COc1ccc(/C=C2\\SC(=O)N(Cc3cc(=O)oc4ccc(OC)cc34)C2=O)cc1", "growth": "79.3% (inactive)"}, {"compound": "COc1ccc(CN2C(=O)/C(=C\\C(=O)c3ccc(OCCN4CCCCC4)cc3)c3ccccc32)cc1", "growth": "87.6% (inactive)"}, {"compound": "CC(C)CSc1nc(-c2ccc(F)cc2)c(C#N)c(N2CCCCC2)n1", "growth": "93.4% (inactive)"}, {"compound": "CCCCCN1CCN(C(CC(=O)c2ccccc2)C(=O)c2ccccc2)CC1", "note": "(stereo unspecified)", "growth": "110% (inactive)"}, {"compound": "CCCCCC(=C/c1ccccc1)/C=N/N=C(N)N", "growth": "46.1% (inactive)"}, {"compound": "CC(=O)OCC(=O)[C@@]1(O)[C@H](C)C[C@H]2[C@@H]3C=C(C)C4=Cc5c(cnn5-c5ccc(F)cc5)C[C@]4(C)[C@H]3[C@@H](O)C[C@@]21C", "growth": "28.5% (inactive)"}]}]}
